# According to PubChem BioAssay (NCATS):
# Inconclusive results are not listed. Activity calls are given as the source filed them. Unless noted, the call rests on the fitted dose curve; in most records, active means well fitted curve in the direction sought with a large enough effect; inconclusive means small, poorly fitted or top-dose-only effect, or another doubt; inactive means no such curve, though single readings can be large; an effect the other way counts as inactive or inconclusive.
# Key:
# [1] = molecular target: Lysosomal acid glucosylceramidase (Homo sapiens) (UniProt P04062); experiment: Glucocerebrosidase-p2 (AID 348; in the data active means potency below about 10 µM; further: potency means the concentration at half of the fitted maximal effect); details: purified GBA, blue fluorogenic substrate, 40 min
# Method in brief: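 Compounds titrated from 0.6 nM upwards against 0.2 nM enzyme in pH 5.9 citric acid/KH2PO4, taurocholate, tween-20; blue fluorogenic substrate 80 uM, 40 min room temperature, stopped and read Ex 365/Em 440 for AC50.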
# [2] = NFAT Signaling Pathway (AID 444; active means well fitted curve in either direction with a large enough effect, not every such curve was filed as active;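 further: carbachol stimulus at about its EC50 of 1 µM final; on the % scale 0 is the no-effect control and ±100 the full control effect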); details: Jurkat NFAT-bla M1, carbachol, beta-lactamase ratio, 5 h; at 7.69 µM (top of the series) unless noted
# Method in brief: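 Read-out: CCF4 FRET ratio (460 nm/530 nm) after 1 h RT dye loading, used for %activity and AC50 from titration series. Cells: Jurkat NFAT-β-lactamase/M1 line, treated with compound plus 1 uM carbachol for 5 h, 37 °C.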
# [3] = Stat Signaling Pathway (AID 446; active means well fitted curve in either direction with a large enough effect, not every such curve was filed as active;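 further: ME-180 cervical cancer cells given 40 pM IL-6 alongside compound; SIE-controlled beta-lactamase reporter measured as 460/530 nm FRET emission ratio; on the % scale 0 is the no-effect control and ±100 the full control effect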); details: ME-180 SIE beta-lactamase reporter, IL-6 stimulated, 5 h; at 7.69 µM (top of the series) unless noted
# Method in brief: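 IL-6/STAT signaling read in ME-180 cells via an SIE beta-lactamase reporter. Stimulus was 40 pM IL-6 (its AC50) for 5 hrs, so both activation and inhibition register.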
# [4] = molecular target: Glucocorticoid receptor (Homo sapiens) (UniProt P04150); experiment: GR-GFP Redistribution (AID 450;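 active means compounds whose dose series gives a full or clear partial fitted curve of increased nuclear translocation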; further: potency means the concentration at half of the fitted maximal effect); details: U2OS GR-GFP nuclear translocation, laser cytometry, 2 h
# [5] = molecular target: Glucocorticoid receptor (Homo sapiens) (UniProt P04150); experiment: GR-EFC Redistribution (AID 451; calls by dose curve; further: potency means the concentration at half of the fitted maximal effect); details: CHO-K1 GR-EFC translocation, beta-gal luminescence, 2 h
# Method in brief: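 Translocation of GR-ED fusion to nuclear EA restores b-gal, read by luminescence after 1 h room-temperature detection. Engineered CHO-K1 biosensor cells, 1,000/well, exposed 2 h at 37 C to titrations up to 46 uM final.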
# [6] = molecular target: Mitogen-activated protein kinase 10 (Mus musculus) (UniProt Q61831); experiment: JNK3 AlphaScreen Assay (AID 530; active means well fitted curve in either direction with a large enough effect, not every such curve was filed as active;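 further: kinase came from lysate of stimulated human HepG2 cells; signal reports phosphorylation of biotinylated GST-cJun 1-79 at Ser73 with 10 µM ATP; on the % scale 0 is the no-effect control and ±100 the full control effect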); details: JNK3 lysate, c-Jun phosphorylation; series mostly up to 57.1 µM
# Method in brief: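 Room-temperature AlphaScreen kinase assay; pre-activated HepG2 lysate as JNK3 source, biotin-GST-cJun(1-79) substrate, 10 uM ATP, compound 15 min preincubation.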
# [7] = molecular target: Cytochrome P450 3A4 (Homo sapiens) (UniProt P08684); experiment: qHTS Assay for Activators of Cytochrome P450 3A4 (AID 885); details: recombinant CYP3A4, Luciferin-PPXE luminescence, 60 min; series mostly up to 57.1 µM; further: nearly all actives have a fitted effect of over 65% in size
# Method in brief: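 Quantitative HTS format: compounds preincubated with 20nM human CYP3A4 and Luciferin-PPXE substrate at KM, reaction started by NADPH regeneration, stopped after 60 min, luciferase luminescence read 20 min later.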
# [8] = qHTS Assay for Lipid Storage Modulators (AID 1519; calls by dose curve); details: Drosophila S3 cells, BODIPY lipid droplet/cell ratio, laser cytometry, cells loaded with oleic acid; for activity change, negative = inhibition: at 57.5 µM (top of the series)
# Method in brief: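 Cells seeded at 5,000 per well were treated with compounds over a concentration series and loaded with oleic acid (400 uM, as added). Lipid droplet fluorescence (488 nm excitation, 500-530 nm channel) was read by laser-scanning cytometry and normalized to 20 uM Triacsin C.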
# [9] = molecular target: Dual specificity protein kinase CLK4 (Homo sapiens) (UniProt Q9HAZ1); experiment: qHTS Assay for Inhibitors of CDC-like Kinase 4 (Kinase-Glo Assay) (AID 1770); details: recombinant Clk4, Kinase-Glo ATP depletion luminescence; series mostly up to 66.7 µM; further: nearly all actives have a fitted effect of over 65% in size; further: potency means the concentration at half of the fitted maximal effect
# Method in brief: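 25 nM Clk4 with 100 uM RS repeat peptide and 1 uM ATP (final) in Tris pH7.5, 10 mM MgCl2, 4.5 h at room temperature. Remaining ATP measured by Kinase-Glo luciferase luminescence.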
# [10] = molecular target: Dual specificity protein kinase CLK4 (Homo sapiens) (UniProt Q9HAZ1); experiment: qHTS Assay for Inhibitors of CDC-like Kinase 4 (ADP-Glo Assay) (AID 1771); details: recombinant CLK4, ADP-Glo luminescence; series mostly up to 80 µM; further: nearly all actives have a fitted effect of over 70% in size; further: potency means the concentration at half of the fitted maximal effect
# Method in brief: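 Clk4 (25 nM) was incubated 1 hr at room temperature with 100 uM RS repeat peptide and 1 uM ATP in buffer with 2 mM MgCl2, 0.5 mM EGTA, 2.5 mM DTT. ADP formed was quantified by ADP-Glo luminescence.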
# [11] = molecular target: Ubiquitin carboxyl-terminal hydrolase 1 (Homo sapiens) (UniProt O94782); experiment: Inhibitors of USP1/UAF1: Pilot qHTS (AID 504865); details: purified USP1/UAF1, Ub-rhodamine cleavage fluorescence; series mostly up to 54.9 µM; further: nearly all actives have a fitted effect of over 35% in size; further: potency means the concentration at half of the fitted maximal effect
# Method in brief: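 USP1/UAF1 complex at 1 nM preincubated 15 min at room temperature with compound, then Ub-Rho substrate added at 150 nM final. Fluorescence (480/540 nm) read kinetically in 50 mM HEPES pH 7.8, 0.5 mM EDTA, 1 mM TCEP, 0.1 mg/ml BSA, 0.01% Tween-20.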
# [12] = Primary qHTS for small molecule stabilizers of the endoplasmic reticulum resident proteome: Secreted ER Calcium Modulated Protein (SERCaMP) assay (AID 1508630); details: SH-SY5Y GLuc-SERCaMP (Gaussia luciferase released on ER calcium loss) secretion, thapsigargin, luminescence; series mostly up to 38.4 µM; further: on the % scale 0 is the no-effect control and ±100 the full control effect
# Method in brief: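 GLuc-SERCaMP-expressing SH-SY5Y cells, pretreated 16 h with compound, are challenged with thapsigargin to empty ER calcium stores; after 4 h, coelenterazine is added directly to the medium and luminescence is imaged.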
# [13] = molecular target: Rap guanine nucleotide exchange factor 3 (Homo sapiens) (UniProt O95398); experiment: Confirmatory qHTS for agonist of cAMP-regulated guanine nucleotide exchange factor 3 (EPAC1) (AID 1645881); details: EPAC1 Rap1B BODIPY-GDP exchange fluorescence, 100% = cAMP control response; series mostly up to 154 µM;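 further: EPAC1 catalysed release of BODIPY-GDP from Rap1B seen as fluorescence loss; nearly all actives have a fitted effect of over 75% in size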
# [14] = molecular target: Rap guanine nucleotide exchange factor 4 (Homo sapiens) (UniProt Q8WZA2); experiment: Confirmatory qHTS for agonist of cAMP-regulated guanine nucleotide exchange factor 4 (EPAC2) (AID 1645884); details: EPAC2 GEF activity, Rap1B-BODIPY-GDP fluorescence, percent relative to cAMP agonist control; series mostly up to 154 µM;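 further: nucleotide exchange releases bodipy-GDP from Rap1 and this lowers its fluorescence; on the % scale 0 is the no-effect control and ±100 the full control effect; nearly all actives have a fitted effect of over 65% in size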
# [15] = AP1 Signaling Pathway (AID 357; active means well fitted curve in either direction with a large enough effect, not every such curve was filed as active); details: ME-180 (cervical carcinoma) AP-1-bla reporter, EGF-induced, beta-lactamase ratio, 5 h; at 7.69 µM (top of the series) unless noted
# Method in brief: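 Titration-series screen for positive or negative modulators of EC50 EGF-induced signaling in ME-180 cells carrying an AP-1-driven beta-lactamase reporter. After 5 hours at 37 degrees Celsius, CCF4 460nm/530nm emission ratio gave %Activity; AC50 values derived.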
# [16] = molecular target: Cytochrome P450 1A2 (Homo sapiens) (UniProt P05177); experiment: p450-cyp1a2 (AID 410; calls by dose curve; further: potency means the concentration at half of the fitted maximal effect); details: recombinant CYP1A2, luciferin-ME demethylation, luminescence; series mostly up to 57 µM
# Method in brief: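 Human CYP1A2 (20nM) demethylated Luciferin-ME at its Km (100uM) in 100mM KPO4. After 10 min compound preincubation, NADPH regeneration ran the reaction 60 min at room temperature. Luciferin was read by luminescence, normalized to 57 uM furafylline.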
# [17] = molecular target: Dual specificity protein kinase CLK4 (Homo sapiens) (UniProt Q9HAZ1); experiment: qHTS Assay for Inhibitors of CDC-like Kinase 4 (ADP-FP Assay) (AID 1795); details: Transcreener ADP fluorescence polarization; series mostly up to 50 µM;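 further: recombinant human CLK4 phosphorylating RS repeat peptide at 1 µM ATP; on the % scale 0 is the no-effect control and ±100 the full control effect; nearly all actives have a fitted effect of over 60% in size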
# Method in brief: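 Recombinant Clk4 (6.25 nM) phosphorylated 100 uM RS repeat peptide with 1 uM ATP in 25 mM Tris pH 7.5, 10 mM MgCl2, 0.5 mM EGTA, 2.5 mM DTT, 0.01% Triton X-100 for 1 h. ADP was detected by Transcreener ADP2 competitive fluorescence polarization after 30 min at room temperature.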
# [18] = molecular target: 3',5'-cyclic-AMP phosphodiesterase 4B (Homo sapiens) (UniProt Q07343); experiment: qHTS Assay for Inhibitors of PDE-IV (AID 607; active means well fitted activation curve with a large enough effect in the main read-out, with a control signal flat, not every such curve was filed as active; further: % of control where 0% means no effect); details: HEK293 ACTOne CNG channel cells, membrane potential fluorescence; series mostly up to 22.9 µM
# Method in brief: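 Live HEK293 cells with a modified cyclic nucleotide-gated (CNG) channel report intracellular cAMP via membrane-potential dye fluorescence (ex 535/em 590 nm). Endogenous PDE-IV was targeted. Compounds were tested at up to 22.9 uM final; RO 20-1724 100 uM served as control.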
# [19] = molecular target: Rap guanine nucleotide exchange factor 4 (Homo sapiens) (UniProt Q8WZA2); experiment: Confirmatory qHTS for antagonist of cAMP-regulated guanine nucleotide exchange factor 4 (EPAC2) (AID 1645885); details: EPAC2 Rap1B-BODIPY-GDP exchange fluorescence, biochemical; series mostly up to 114 µM; further: on the % scale 0 is the no-effect control and ±100 the full control effect; nearly all actives have a fitted effect of over 25% in size
# [20] = measured here: cell count channel max response
# [21] = measured here: lipid channel max response
# Chain of Glucocorticoid receptor (Homo sapiens) (P04150 whole entry, looked up, the tested form may be a part): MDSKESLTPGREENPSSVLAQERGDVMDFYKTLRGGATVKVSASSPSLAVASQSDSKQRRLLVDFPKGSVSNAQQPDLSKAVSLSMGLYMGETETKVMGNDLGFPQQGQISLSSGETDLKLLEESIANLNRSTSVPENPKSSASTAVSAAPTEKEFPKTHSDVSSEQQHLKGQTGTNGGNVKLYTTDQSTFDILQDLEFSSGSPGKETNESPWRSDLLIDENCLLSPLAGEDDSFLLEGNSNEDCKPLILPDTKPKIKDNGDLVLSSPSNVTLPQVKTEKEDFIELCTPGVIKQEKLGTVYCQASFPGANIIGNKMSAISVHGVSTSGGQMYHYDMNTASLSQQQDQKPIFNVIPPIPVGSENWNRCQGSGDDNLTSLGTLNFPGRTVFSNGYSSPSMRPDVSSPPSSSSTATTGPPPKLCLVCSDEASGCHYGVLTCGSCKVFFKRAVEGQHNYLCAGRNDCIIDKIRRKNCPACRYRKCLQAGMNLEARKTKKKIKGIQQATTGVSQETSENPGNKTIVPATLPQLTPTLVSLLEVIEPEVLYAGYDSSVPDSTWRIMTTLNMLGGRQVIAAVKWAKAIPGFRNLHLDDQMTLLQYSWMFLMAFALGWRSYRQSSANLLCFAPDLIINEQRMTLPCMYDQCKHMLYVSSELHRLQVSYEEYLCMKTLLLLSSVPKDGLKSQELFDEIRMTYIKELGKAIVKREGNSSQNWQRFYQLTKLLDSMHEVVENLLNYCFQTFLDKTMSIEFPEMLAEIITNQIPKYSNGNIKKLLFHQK
# Chain of Lysosomal acid glucosylceramidase (Homo sapiens) (P04062 whole entry, looked up): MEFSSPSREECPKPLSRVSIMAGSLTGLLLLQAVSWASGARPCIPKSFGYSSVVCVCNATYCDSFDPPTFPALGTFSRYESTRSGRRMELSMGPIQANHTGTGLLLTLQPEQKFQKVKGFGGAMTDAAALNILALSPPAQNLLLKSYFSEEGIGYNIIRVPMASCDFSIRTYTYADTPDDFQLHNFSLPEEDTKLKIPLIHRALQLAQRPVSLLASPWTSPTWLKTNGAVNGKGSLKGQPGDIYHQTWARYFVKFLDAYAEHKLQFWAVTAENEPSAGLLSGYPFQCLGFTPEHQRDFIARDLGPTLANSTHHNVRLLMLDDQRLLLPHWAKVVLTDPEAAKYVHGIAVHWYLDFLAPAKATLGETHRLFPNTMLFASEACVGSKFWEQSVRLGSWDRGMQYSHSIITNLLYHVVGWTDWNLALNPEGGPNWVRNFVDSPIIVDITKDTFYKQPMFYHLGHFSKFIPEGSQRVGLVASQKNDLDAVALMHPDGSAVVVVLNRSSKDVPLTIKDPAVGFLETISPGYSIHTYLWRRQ
# Chain of Cytochrome P450 1A2 (Homo sapiens) (P05177 whole entry, looked up): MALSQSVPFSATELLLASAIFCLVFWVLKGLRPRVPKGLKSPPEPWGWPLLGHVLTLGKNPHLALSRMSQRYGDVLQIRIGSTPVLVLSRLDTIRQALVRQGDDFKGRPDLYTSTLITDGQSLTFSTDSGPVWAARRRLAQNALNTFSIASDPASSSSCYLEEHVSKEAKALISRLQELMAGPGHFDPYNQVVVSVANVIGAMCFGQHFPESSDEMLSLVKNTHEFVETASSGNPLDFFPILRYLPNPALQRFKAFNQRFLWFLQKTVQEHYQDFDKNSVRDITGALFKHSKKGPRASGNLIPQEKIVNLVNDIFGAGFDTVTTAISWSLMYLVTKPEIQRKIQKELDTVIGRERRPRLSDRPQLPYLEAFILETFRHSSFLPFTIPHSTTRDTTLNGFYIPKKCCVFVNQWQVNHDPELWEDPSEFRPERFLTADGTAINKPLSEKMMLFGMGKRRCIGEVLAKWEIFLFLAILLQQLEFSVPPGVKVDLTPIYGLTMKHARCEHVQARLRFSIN
# Chain of Ubiquitin carboxyl-terminal hydrolase 1 (Homo sapiens) (O94782 whole entry, looked up): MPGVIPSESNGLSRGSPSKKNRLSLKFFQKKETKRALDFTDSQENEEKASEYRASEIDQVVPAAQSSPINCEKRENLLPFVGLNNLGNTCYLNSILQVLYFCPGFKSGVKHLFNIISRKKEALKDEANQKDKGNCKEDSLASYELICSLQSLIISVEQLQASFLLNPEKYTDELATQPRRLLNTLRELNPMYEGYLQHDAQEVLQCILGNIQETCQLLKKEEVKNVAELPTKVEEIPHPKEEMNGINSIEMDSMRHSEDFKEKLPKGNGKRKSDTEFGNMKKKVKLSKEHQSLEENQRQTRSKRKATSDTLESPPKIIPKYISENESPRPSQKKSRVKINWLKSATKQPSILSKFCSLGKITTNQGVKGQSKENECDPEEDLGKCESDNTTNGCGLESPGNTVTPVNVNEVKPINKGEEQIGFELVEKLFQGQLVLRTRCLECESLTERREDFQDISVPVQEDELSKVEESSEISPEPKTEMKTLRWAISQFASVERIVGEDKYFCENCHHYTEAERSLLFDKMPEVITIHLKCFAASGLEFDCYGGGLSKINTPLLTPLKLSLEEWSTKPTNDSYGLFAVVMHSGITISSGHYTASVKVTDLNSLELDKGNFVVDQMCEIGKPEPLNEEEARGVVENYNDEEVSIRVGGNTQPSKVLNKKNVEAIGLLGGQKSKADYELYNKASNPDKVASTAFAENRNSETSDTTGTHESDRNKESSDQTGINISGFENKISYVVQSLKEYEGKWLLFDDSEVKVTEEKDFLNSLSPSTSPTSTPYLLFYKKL
# Chain of Dual specificity protein kinase CLK4 (Homo sapiens) (Q9HAZ1 whole entry, looked up): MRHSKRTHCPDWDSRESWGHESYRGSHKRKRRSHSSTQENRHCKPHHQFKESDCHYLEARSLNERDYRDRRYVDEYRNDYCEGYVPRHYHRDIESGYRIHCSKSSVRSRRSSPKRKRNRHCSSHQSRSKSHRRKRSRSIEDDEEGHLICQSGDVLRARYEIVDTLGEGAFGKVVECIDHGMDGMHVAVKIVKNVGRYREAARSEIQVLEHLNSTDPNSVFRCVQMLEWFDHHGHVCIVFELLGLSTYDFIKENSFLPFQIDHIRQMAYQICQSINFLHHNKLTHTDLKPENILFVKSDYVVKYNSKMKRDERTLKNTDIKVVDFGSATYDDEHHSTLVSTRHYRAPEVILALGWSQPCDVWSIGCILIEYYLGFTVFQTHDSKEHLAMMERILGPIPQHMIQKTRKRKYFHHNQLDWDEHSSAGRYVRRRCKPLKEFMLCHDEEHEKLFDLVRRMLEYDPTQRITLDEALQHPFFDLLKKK
# Chain of Rap guanine nucleotide exchange factor 3 (Homo sapiens) (O95398 whole entry, looked up): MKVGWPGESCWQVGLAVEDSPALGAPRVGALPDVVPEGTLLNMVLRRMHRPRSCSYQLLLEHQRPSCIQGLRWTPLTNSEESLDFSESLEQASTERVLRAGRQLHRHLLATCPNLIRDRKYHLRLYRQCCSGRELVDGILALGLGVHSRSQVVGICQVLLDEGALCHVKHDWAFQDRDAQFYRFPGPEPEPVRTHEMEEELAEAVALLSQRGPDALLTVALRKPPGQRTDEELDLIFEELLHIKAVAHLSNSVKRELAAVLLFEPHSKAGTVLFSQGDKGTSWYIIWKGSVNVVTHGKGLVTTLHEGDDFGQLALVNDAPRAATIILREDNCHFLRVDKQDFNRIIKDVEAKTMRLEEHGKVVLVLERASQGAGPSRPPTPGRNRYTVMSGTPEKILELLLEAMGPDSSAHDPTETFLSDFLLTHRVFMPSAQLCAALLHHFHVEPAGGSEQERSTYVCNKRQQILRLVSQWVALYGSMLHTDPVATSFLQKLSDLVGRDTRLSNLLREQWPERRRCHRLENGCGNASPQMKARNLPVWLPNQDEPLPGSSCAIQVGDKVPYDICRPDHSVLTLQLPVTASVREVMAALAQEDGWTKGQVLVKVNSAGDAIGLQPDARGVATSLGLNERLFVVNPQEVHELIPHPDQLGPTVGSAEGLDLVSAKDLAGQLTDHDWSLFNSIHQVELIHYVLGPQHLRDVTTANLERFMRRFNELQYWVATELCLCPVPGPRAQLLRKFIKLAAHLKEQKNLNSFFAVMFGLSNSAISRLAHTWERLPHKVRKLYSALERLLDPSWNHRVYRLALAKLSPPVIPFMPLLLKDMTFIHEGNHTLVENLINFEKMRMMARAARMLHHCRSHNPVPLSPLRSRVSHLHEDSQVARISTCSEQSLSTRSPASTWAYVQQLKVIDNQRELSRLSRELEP
# Chain of Rap guanine nucleotide exchange factor 4 (Homo sapiens) (Q8WZA2 whole entry, looked up): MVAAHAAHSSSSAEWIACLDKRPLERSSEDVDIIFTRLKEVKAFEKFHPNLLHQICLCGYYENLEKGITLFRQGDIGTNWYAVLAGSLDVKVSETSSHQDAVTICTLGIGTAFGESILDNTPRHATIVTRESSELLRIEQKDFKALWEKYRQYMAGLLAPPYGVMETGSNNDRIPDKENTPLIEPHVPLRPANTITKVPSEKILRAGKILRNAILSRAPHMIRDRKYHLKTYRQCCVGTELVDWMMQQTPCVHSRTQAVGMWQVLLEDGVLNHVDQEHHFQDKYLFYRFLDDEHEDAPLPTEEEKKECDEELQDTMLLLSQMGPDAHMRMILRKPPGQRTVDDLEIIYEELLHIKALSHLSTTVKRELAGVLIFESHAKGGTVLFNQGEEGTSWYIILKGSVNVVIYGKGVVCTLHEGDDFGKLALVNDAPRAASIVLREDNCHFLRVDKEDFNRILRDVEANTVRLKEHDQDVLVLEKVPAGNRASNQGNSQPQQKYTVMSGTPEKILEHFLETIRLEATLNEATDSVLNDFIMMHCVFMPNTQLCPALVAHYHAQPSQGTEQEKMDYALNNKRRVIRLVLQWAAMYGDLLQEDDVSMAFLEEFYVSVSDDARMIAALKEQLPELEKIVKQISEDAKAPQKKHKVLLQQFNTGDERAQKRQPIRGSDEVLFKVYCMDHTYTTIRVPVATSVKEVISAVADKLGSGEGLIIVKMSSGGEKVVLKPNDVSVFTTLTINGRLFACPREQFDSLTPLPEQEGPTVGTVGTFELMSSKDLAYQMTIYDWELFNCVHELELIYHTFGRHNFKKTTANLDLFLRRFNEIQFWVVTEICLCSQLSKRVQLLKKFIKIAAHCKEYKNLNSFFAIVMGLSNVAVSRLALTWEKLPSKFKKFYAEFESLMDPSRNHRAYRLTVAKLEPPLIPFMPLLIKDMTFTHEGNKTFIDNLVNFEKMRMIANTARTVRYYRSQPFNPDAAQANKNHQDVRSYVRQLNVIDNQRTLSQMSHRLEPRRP
compound,measurement,setting,value
FC(F)(F)c1ccccc1-c1nc(N2CCOCC2)c2ccccc2n1,Potency,[1],> 11.4 µM (inactive)
same,"activity change, negative = inhibition",[2],-3.63% (inactive)
same,"activity, negative = inhibition",[3],2.43% (inactive)
same,Potency,[4],> 46 µM (inactive)
same,Potency,[5],> 46 µM (inactive)
same,outcome,[6],inactive
same,Potency,[7],inactive
same,"activity change, negative = inhibition",[8],6.74% (inactive)
same,max response,[8]; [20],22.9%
same,max response,[8]; [21],28.1%
same,Potency,[9],25.1 µM (active)
same,Potency,[10],14.1 µM (active)
same,Potency,[11],31.6 µM (active)
same,Potency,[12],inactive
same,outcome,[13],inactive
same,outcome,[14],inactive
COc1ccc(-n2c(=O)c(-c3cccs3)nc3cncnc32)cc1,Potency,[1],> 11.4 µM (inactive)
same,"activity change, negative = inhibition",[15],-19.3% (inactive)
same,Potency,[16],10 µM (active)
same,"activity change, negative = inhibition",[2],0.0711% (inactive)
same,"activity, negative = inhibition",[3],-0.243% (inactive)
same,Potency,[4],> 9.22 µM (inactive)
same,Potency,[5],> 46 µM (inactive)
same,outcome,[6],inactive
same,"activity change, negative = inhibition",[8],-10.8% (inactive)
same,max response,[8]; [20],28.9%
same,max response,[8]; [21],11.5%
same,Potency,[9],inactive
same,Potency,[10],inactive
same,Potency,[17],inactive
same,Potency,[11],inactive
same,Potency,[12],inactive
O=c1c(-c2cc(F)cc(F)c2)nc2cncnc2n1-c1ccccc1,Potency,[1],> 11.4 µM (inactive)
same,"activity change, negative = inhibition",[15],-15.8% (inactive)
same,Potency,[16],12.6 µM (active)
same,"activity change, negative = inhibition",[2],-2.26% (inactive)
same,"activity, negative = inhibition",[3],-16.9% (inactive)
same,Potency,[4],> 9.22 µM (inactive)
same,Potency,[5],> 46 µM (inactive)
same,outcome,[6],inactive
same,"activity change, negative = inhibition",[8],6.93% (inactive)
same,max response,[8]; [20],22.2%
same,max response,[8]; [21],28.7%
same,Potency,[9],inactive
same,Potency,[10],inactive
same,Potency,[17],inactive
same,Potency,[11],inactive
same,Potency,[12],inactive
COc1ccc(-c2nc3cnc(N4CCNCC4)nc3n(Cc3cccs3)c2=O)cc1,Potency,[16],3.98 µM (active)
same,"activity change, negative = inhibition",[2],182% [activator] (active)
same,Potency,[5],> 46 µM (inactive)
same,outcome,[6],inactive
same,Potency,[18],inactive
same,"activity change, negative = inhibition",[8],1.49% (inactive)
same,max response,[8]; [20],7.67%
same,max response,[8]; [21],6.52%
same,Potency,[9],inactive
same,Potency,[10],inactive
same,Potency,[12],inactive
same,outcome,[13],inactive
COc1ccc(-n2c(=O)c(-c3cc(F)cc(F)c3)nc3cnc(N(C)C)nc32)cc1,Potency,[1],> 11.4 µM (inactive)
same,"activity change, negative = inhibition",[2],17.5% (inactive)
same,Potency,[4],> 9.22 µM (inactive)
same,Potency,[5],> 46 µM (inactive)
same,outcome,[6],inactive
same,Potency,[18],inactive
same,"activity change, negative = inhibition",[8],5.64% (inactive)
same,max response,[8]; [20],11.6%
same,max response,[8]; [21],18.1%
same,Potency,[9],inactive
same,Potency,[10],inactive
same,Potency,[17],inactive
same,Potency,[11],inactive
same,Potency,[12],inactive
same,outcome,[13],inactive
same,outcome,[14],inactive
same,Potency,[19],inactive
COCCn1c(=O)c(CCc2ccccc2)nc2cnc(Nc3cccc(OC)c3)nc21,Potency,[1],> 11.4 µM (inactive)
same,"activity change, negative = inhibition",[15],13.2% (inactive)
same,"activity change, negative = inhibition",[2],5.55% (inactive)
same,"activity, negative = inhibition",[3],0.869% (inactive)
same,Potency,[5],> 46 µM (inactive)
same,outcome,[6],inactive
same,"activity change, negative = inhibition",[8],-3.18% (inactive)
same,max response,[8]; [20],22%
same,max response,[8]; [21],18.9%
same,Potency,[12],inactive
same,outcome,[13],inactive
same,outcome,[14],inactive
same,Potency,[19],inactive
COCCn1c(=O)c(-c2cccc(C#N)c2)nc2cnc(N(C)C)nc21,Potency,[1],> 11.4 µM (inactive)
same,"activity change, negative = inhibition",[15],-1.01% (inactive)
same,Potency,[16],2 µM (active)
same,"activity change, negative = inhibition",[2],-2.05% (inactive)
same,"activity, negative = inhibition",[3],-10.5% (inactive)
same,Potency,[4],> 9.22 µM (inactive)
same,Potency,[5],> 46 µM (inactive)
same,outcome,[6],inactive
same,Potency,[18],inactive
same,"activity change, negative = inhibition",[8],3.6% (inactive)
same,max response,[8]; [20],16.6%
same,max response,[8]; [21],17.9%
same,Potency,[9],inactive
same,Potency,[10],inactive
same,Potency,[17],inactive
same,Potency,[11],inactive
same,Potency,[12],inactive
